Screens as filed in PubChem.
CHRM1 agonist = human M1 muscarinic receptor agonism | P11229 | CHO-K1 hM1, Fluo-8 calcium fluorescence, agonist mode; 0% DMSO, 100% acetylcholine EC100 | activation, % at 3 µM | 360,000 tested, 0.33% active | AID 588814;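 active = activation above the run's mean compound activation plus 3 SD, cut at about 16% in these data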;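 note: peak over basal fluorescence ratio within a 140 s kinetic read after compound addition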
Target sequence (P11229 whole entry, looked up): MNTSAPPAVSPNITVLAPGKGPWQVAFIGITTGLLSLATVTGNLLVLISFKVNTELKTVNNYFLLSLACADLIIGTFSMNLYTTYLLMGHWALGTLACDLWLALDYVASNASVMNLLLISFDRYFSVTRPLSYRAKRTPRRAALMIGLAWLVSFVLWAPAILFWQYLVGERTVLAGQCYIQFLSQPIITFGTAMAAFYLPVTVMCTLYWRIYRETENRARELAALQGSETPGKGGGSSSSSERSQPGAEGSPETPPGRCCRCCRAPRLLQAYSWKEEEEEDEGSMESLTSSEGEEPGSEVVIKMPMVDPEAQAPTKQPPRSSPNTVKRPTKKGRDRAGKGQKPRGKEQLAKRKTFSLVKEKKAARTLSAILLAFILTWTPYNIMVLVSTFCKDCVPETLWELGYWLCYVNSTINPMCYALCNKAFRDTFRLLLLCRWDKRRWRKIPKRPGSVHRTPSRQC
M1 ag parental = nonselective activator or artifact in parental CHO-K1 cells; AID 602248; activation, % at 3 µM; Fluo-8 calcium fluorescence; scaled to maximal ATP response, vehicle zero; 360,000 tested, 0.48% active; in the data active = activation above about 15%;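 note: untransfected CHO-K1 host cells lacking M1 receptor as counterscreen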
CHRM1 antagonist = antagonists of human M1 muscarinic receptor; inhibition, % at 3 µM; P11229; CHO-K1 hM1, Fluo-8 calcium fluorescence, ACh EC80 antagonist; 360,000 tested, 1.3% active;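 active = percent inhibition above its own plate's cutoff, namely the mean of that plate's compound wells plus 3 SD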;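 note: peak over basal fluorescence ratio during 140 s after agonist addition; 0% = ACh EC80 plus DMSO and 100% = DMSO alone without agonist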
CHO-K1 Ca antag = counter-screen for M1 antagonists: effect in parental CHO-K1 cells | ATP-induced calcium, Fluo-8 fluorescence | inhibition, % at 3 µM | 360,000 tested, 0.6% active;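 active = inhibition above a per-plate cutoff, the plate's mean sample inhibition plus 3 SD, cut at about 24% in these data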;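 note: 0% = DMSO plus EC80 ATP and 100% = DMSO alone without ATP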
CHRM1 PAM = human CHRM1 positive allosteric modulation. P11229. CHO-K1 hM1, Fluo-8 calcium fluorescence, ACh EC20; 0% = ACh EC20, 100% = maximal ACh. activation, % at 3 µM. 360,000 tested, 0.088% active. AID 588819; in the data active = activation above about 19%, passing the limit was not always enough
M1 PAM parental = M1 PAM counterscreen hit in parental CHO-K1 cells | activation, % at 3 µM | 360,000 tested, 0.02% active | AID 602247 | ATP EC20, Fluo-8 calcium fluorescence; 0% at ATP EC20, 100% at ATP max;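 active = activation above the run cutoff, the mean activation of all test compounds plus 3 SD, cut at about 40% in these data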;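 note: peak over basal fluorescence ratio in a 140 s read after ATP addition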
* marks the source's active call; other numbers are inactive results; nt = no result given. In the library only some 2.3% were active in any assay of this set; here they are far more common.

SMILES	CHRM1 agonist	M1 ag parental	CHRM1 antagonist	CHO-K1 Ca antag	CHRM1 PAM	M1 PAM parental
O=C(NNc1ccnc2cc(Cl)ccc12)C1CCCCC1	-4	12	32*	14	-10	-9
O=C(Nc1ccccc1)c1cc(C2CCCCN2C(=O)OCCF)on1 (stereo unspecified)	-4	3	-16	-1	8	17
O=S(=O)(c1cccc(Cn2nnc(-c3ccccc3)n2)c1)N1CCOCC1	2	16*	14	-5	-11	-1
COc1cc(/C=C2\SC(=Nc3ccc(Cl)c(C(=O)O)c3)NC2=O)c(Br)c(Br)c1O	51*	42*	19	27*	-10	-21
Cc1nnc2n(c1=O)C(CS(=O)(=O)c1ccc3ccccc3c1)CS2 (stereo unspecified)	-5	15*	-8	6	7	11
O=C(N/N=C/c1ccc(O)c(O)c1)c1ccc(CSc2cccc3cccnc23)cc1	24*	0	-2	-1	4	12
O=C(CN(C1CCCCC1)S(=O)(=O)c1ccc(Cl)cc1)N1CCOCC1	0	0	16	27*	-5	-7
CN(Cc1cccnc1)C(=O)c1cc(COc2ccc3c(c2)CCCC3)on1	0	13	64*	12	-21	-2
CC1(C)CC(=O)C=C(c2n[nH]nc2C2CCCCC2)C1	-3	1	-6	-8	2	14
COc1ccc(C(CCNCc2ccc(N(C)C)cc2)c2ccccc2)cc1 (stereo unspecified)	-7	22*	14	3	-3	-9
CC(C)NC(=O)c1cc(C2CCCCN2C(=O)c2ccc(C#N)cc2)on1 (stereo unspecified)	-8	1	-10	-9	3	22
CC(O)(C#CCN1CCCC1)c1ccccc1 (stereo unspecified)	-9	8	41*	-10	-21	20
C=C1C(=O)[C@]23C[C@H]1CC[C@H]2[C@]1(C)[C@@H](O)CC[C@@](C)(C(=O)O)[C@H]1C[C@@H]3O	-3	0	0	29*	2	-7
O=C1NCCN1CCNc1nc(NCc2ccccc2)nc2ccsc12	47*	32*	70*	27*	-33	-13
COc1ccc(S(=O)(=O)NC(=O)C2(C)CCN2C(=O)C2CC2)cc1 (stereo unspecified)	-2	1	-14	-11	10	19
CCOC(=O)n1c(=O)oc2ccc(Cl)cc21	0	0	-5	29*	-2	-6
Cc1ncc(CN2CCCC(C(=O)Nc3ccc(-c4cccc(F)c4)cc3)C2)n1C (stereo unspecified)	-3	5	32*	2	-18	1
CCCC(C)c1nnc(NC(=O)C2CCCO2)s1 (stereo unspecified)	-12	1	55*	-14	-27	6
COc1ccc(S(=O)(=O)N2CCCCC2c2cc(C(=O)Nc3ccc4c(c3)OCO4)no2)cc1 (stereo unspecified)	5	1	-10	-4	8	-7
CCOC(=O)C1CCCN(C(=O)C2CCN(C(=O)Nc3ccccc3)CC2)C1 (stereo unspecified)	1	1	-17	-10	8	21
CCCC(C(=O)Nc1ccc(S(=O)(=O)N2CCOCC2)cc1)c1ccccc1 (stereo unspecified)	20*	19*	7	1	1	16
O=C(NCc1ccncc1)[C@@H]1CCCN1C(=O)[C@H]1CCCN1C(=O)c1ccccc1	nt	1	nt	-20	nt	12
CCC(C(=O)NC1CCCCCC1)c1ccccc1 (stereo unspecified)	-8	0	1	11	-4	-25
Cc1c(C(=O)OC(C)C(=O)N(C)Cc2ccccc2)oc2ccccc12 (stereo unspecified)	-5	4	-8	-17	4	9
CCN(CC)CC#CCC1(O)c2ccccc2-c2ccccc21	-10	1	26*	-13	-24	6
SMILES	CHRM1 agonist	M1 ag parental	CHRM1 antagonist	CHO-K1 Ca antag	CHRM1 PAM	M1 PAM parental
Cc1cc(C)c(NN=c2c(=O)c3ccccc3c2=O)c(C)c1	-11	0	34*	11	-27	-5
CC(C)C(NC(=O)c1ccccc1)C(=O)N1CCN(C/C=C/c2ccccc2)CC1 (stereo unspecified)	-3	0	5	-15	-6	6
COc1cccc(Cn2cnc(-c3ccccc3OC)c2C2CC2)c1	nt	8	nt	-15	nt	11
Cc1ccc(C)c(NC(=O)Cn2cc(C(=O)C3CC3)c3ccccc32)c1	6	3	-2	25*	8	6
O=C1Nc2cc(C(=O)NCCCN3CCCC3)ccc2S/C1=C/c1ccccc1F	-6	0	-11	3	6	24
Cc1cc(C)c(OCCNCc2ccccc2)c(C)c1	-1	20*	-10	-8	7	23
Cc1c(Br)c([N+](=O)[O-])nn1CC(=O)N1CCc2ccccc2C1	-9	0	7	10	-2	5
O=C(NC1CC2CCC(C1)N2C(=O)NCc1ccccc1)C1CC1 (stereo unspecified)	-6	0	37*	13	-17	-7
COc1ccc(CCNC(=O)Nc2nc(C(N)COCc3ccccc3)cs2)cc1OC (stereo unspecified)	-4	1	-8	-4	0	7
Nc1c(Cl)ncnc1N/N=C/c1cccc(O)c1	-5	0	-7	-5	3	14
CCOc1ccccc1NC(=S)N1CCN(c2cccc(OC)c2)CC1	1	17*	-10	4	7	7
CCc1nc2ccc(C(=O)NC(C)(C)C)cn2c1N(CC)Cc1cccc(Br)c1	-10	0	-6	-7	-5	4
CCOC(=O)N1CCN(C(=O)C2CCCCC2)CC1	-3	3	-8	-1	3	13
CCCc1cc(=O)[nH]c(SCC(=O)Nc2ncc(S(=O)(=O)c3ccc([N+](=O)[O-])cc3)s2)n1	-3	0	-4	-2	-2	-11
COCCNc1nc(-c2ccccc2F)c2sc(-c3ccccc3)cc2n1	-3	1	-13	-6	2	8
CC1(C(=O)Nc2cccc(Oc3ccccc3)c2)Cc2c(-c3ccc4c(c3)OCO4)ccnc2O1 (stereo unspecified)	-3	2	-15	-13	3	19
O=C(NC(=S)Nc1ccc2c(c1)OCCO2)c1cccc(Br)c1	-6	6	-4	-7	1	33
CC(=O)N1c2ccc(S(=O)(=O)NCCc3ccccc3)cc2CC1C (stereo unspecified)	1	10	29*	11	-14	-3
CCC1(c2ccc(F)cc2)NC(=O)N(CC(=O)c2cc(C)n(C3CC3)c2C)C1=O (stereo unspecified)	30*	26*	7	1	1	28
CCN(CC)CCOC(=O)/C=C/c1ccccc1	-6	0	5	15	-5	-25
N#C/C(=N\Nc1ccc(Cl)cc1)C(=O)c1ccsc1	5	13	12	24*	0	-3
